The text below walks through data of PubChem BioAssay AID1117273 (Broad Institute, 2014).

Each structure is given as a SMILES string. Activity calls are given as the source filed them. The rule behind the calls is not given here.

The assay in a line: inhibitors of orthopox early gene expression, dose response, cell-based, single fluorophore reporter, dry powder (AID 1117273). Conditions: orthopoxvirus-infected cells, early gene fluorescent reporter; at 10 µM; stronger effect = higher value.
On to `C[C@@H](O)C#Cc1ccc2c(c1)O[C@@H](CN(C)Cc1ccc(-c3cccc(Cl)c3)cc1)[C@@H](C)CN([C@@H](C)CO)S2(=O)=O`, for which the inhibition is 48.5% (inactive). `COc1ccccc1-c1ccc(CN(C)C[C@@H]2Oc3cc(C#C[C@@H](C)O)ccc3S(=O)(=O)N([C@@H](C)CO)C[C@@H]2C)cc1`: the inhibition is -12.9% (inactive). For the compound `C[C@@H](O)C#Cc1ccc2c(c1)O[C@@H](CN(C)Cc1ccc(-c3ccccc3Cl)cc1)[C@@H](C)CN([C@@H](C)CO)S2(=O)=O`, the inhibition was 59.3% (inactive). For the compound `Cc1ccccc1-c1ccc(CN(C)C[C@@H]2Oc3cc(C#C[C@@H](C)O)ccc3S(=O)(=O)N([C@@H](C)CO)C[C@@H]2C)cc1`, the inhibition is 63.3% (inactive).

For `Cc1ccc(-c2ccc(CN(C)C[C@@H]3Oc4cc(C#C[C@@H](C)O)ccc4S(=O)(=O)N([C@@H](C)CO)C[C@@H]3C)cc2)cc1`, the inhibition was 32.5% (inactive). The result for `C[C@@H](O)C#Cc1ccc2c(c1)O[C@@H](CN(C)Cc1ccc(-c3ccc(Cl)cc3)cc1)[C@@H](C)CN([C@@H](C)CO)S2(=O)=O` reads 17.2% (inactive); that for `Cc1cccc(-c2ccc(CN(C)C[C@@H]3Oc4cc(C#C[C@@H](C)O)ccc4S(=O)(=O)N([C@@H](C)CO)C[C@@H]3C)cc2)c1`, 48% (inactive).

Broadly, the inhibition is the relative decrease from the control value, in per cent.
